Test results from PubChem BioAssay AID485344 (National Center for Advancing Translational Sciences (NCATS), 2010).
Out of some 340,000 compounds screened, about 6,900 (2%) were called active. Rule as the data show it: active = inhibition above about 30%; inactive = below that, where a call was filed. Many of the other results were omitted from the sample, so actives are more common in it than they were.

Target: D(2) dopamine receptor (Homo sapiens) (UniProt P14416)
Experiment: HTS Assay for Allosteric Antagonists of the Human D2 Dopamine Receptor: Primary Screen for Antagonists; also: 0% is about no effect
Settings: HEK293 TREx D2 cells, calcium flux, dopamine EC80; at 10 µM; active compounds read high
In short: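 Compounds are added to dye-loaded, induced HEK293 T-REx cells coupled to calcium release via D2; after a 3 min kinetic read an EC80 dopamine stimulus is given and fluorescence is recorded for 3 more min.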

Chain of D(2) dopamine receptor (Homo sapiens) (P14416 whole entry, looked up): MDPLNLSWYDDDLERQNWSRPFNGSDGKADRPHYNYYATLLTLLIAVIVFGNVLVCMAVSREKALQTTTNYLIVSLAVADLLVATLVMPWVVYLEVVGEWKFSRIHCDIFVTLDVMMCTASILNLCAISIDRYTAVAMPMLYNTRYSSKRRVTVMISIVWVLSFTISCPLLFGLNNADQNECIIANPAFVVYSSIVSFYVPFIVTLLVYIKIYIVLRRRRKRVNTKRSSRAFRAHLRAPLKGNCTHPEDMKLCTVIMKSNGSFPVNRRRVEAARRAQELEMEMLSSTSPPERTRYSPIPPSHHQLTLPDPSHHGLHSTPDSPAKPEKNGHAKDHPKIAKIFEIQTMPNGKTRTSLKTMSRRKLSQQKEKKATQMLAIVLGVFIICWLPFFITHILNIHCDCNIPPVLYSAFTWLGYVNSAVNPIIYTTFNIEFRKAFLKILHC

| Structure (SMILES) | inhibition |
| --- | --- |
| CCOC(=O)C1CCCN(Cc2nc(N)nc(Nc3ccc(C)cc3)n2)C1 (stereo unspecified) | 12.9% (inactive) |
| CCOc1ccc(C(C(=O)NC2CCCC2)N(C(=O)c2snc(C(N)=O)c2N)C2CCCC2)cc1 (stereo unspecified) | -2.16% (inactive) |
| CCCCSc1[nH]c(=O)c(C(=O)OCC)cc1C#N | 30.2% (active) |
| COc1cc(C(=O)N(C)Cc2cccc(OC)c2OC)ccc1OCC(=O)Nc1cccc(C(F)(F)F)c1 | -10.9% (inactive) |
| CC1(C)NC(=O)N(CC(=O)N2CCN(S(=O)(=O)c3ccccc3F)CC2)C1=O | -6.83% (inactive) |
| COc1ccc(S(=O)(=O)NCC(c2ccc(C)cc2)N2CCN(C)CC2)cc1OC (stereo unspecified) | -15.8% (inactive) |
| CC(=O)Nc1ccc(NC(=O)C(C)OC(=O)C2CC(=O)N(CCc3ccccc3)C2)cc1 (stereo unspecified) | -0.386% (inactive) |
| CCCn1c(N)c(C(=O)CSc2nc3ccccc3c(=O)n2-c2ccc(OC)cc2)c(=O)[nH]c1=O | 33.2% (active) |
| Cn1c(C(=O)NCCN2CCc3ccccc3C2)cc2c(=O)[nH]c3ccccc3c21 | 32.3% (active) |
| NS(=O)(=O)c1ccc(CNC(=O)c2cccc(S(=O)(=O)N3CCc4ccccc43)c2)cc1 | 41% (active) |
| NS(=O)(=O)c1ccc(NC(=O)COC(=O)CCc2c[nH]c3ccccc23)cc1 | 2.49% (inactive) |
| CN(C)CCOC1c2ccccc2-c2ccccc21 | -3.38% (inactive) |
| COc1cccc(NC(=O)CN(C)CC(=O)c2c(N)n(Cc3ccccc3)c(=O)n(C)c2=O)c1 | -15.4% (inactive) |
| Cc1ccc2[nH]c(=O)c(CN3CCCCC3)c(-c3ccccc3)c2c1 | -4.98% (inactive) |
| COc1cccc(-c2cc(C(=O)N3CCN(c4ccccc4OC)CC3)no2)c1 | 3.44% (inactive) |
| c1ccc(COc2nsnc2N2CCOCC2)cc1 | -11.6% (inactive) |
| CC(=O)Oc1ccccc1C(=O)Nc1ncc([N+](=O)[O-])s1 | 35% (active) |
| O=C(NNC(=O)c1cc(-c2ccccc2Cl)nc2ccccc12)c1csc(N2CCOCC2)n1 | 4.74% (inactive) |
| Cc1ccc(C)c(OCCC(=O)OCC(=O)c2ccc3c(c2)NC(=O)CO3)c1 | -0.691% (inactive) |
| O=C(NNC(=S)NC1CCCCC1)c1ccccc1Cl | -5.96% (inactive) |
| CCC(=O)c1ccc(OCC(=O)Nc2ccc(N3CCCCC3)cc2)cc1 | 19% (inactive) |

| Structure (SMILES) | inhibition |
| --- | --- |
| O=C(NC1CCCC1)c1cc(-c2ccccc2)on1 | 37.6% (active) |
| Cc1ccc(OCCNC(=O)CCNS(=O)(=O)c2ccc(Br)cc2)cc1 | 23.7% (inactive) |
| CCn1c(SCC(=O)NCC2CCCO2)nc2ccccc21 (stereo unspecified) | -20.8% (inactive) |
| Cc1cc(C)n2nc(C(=O)Nc3cccc(S(=O)(=O)N4CCOCC4)c3)nc2n1 | 7.16% (inactive) |
| CCOC(=O)N1CCN(C(=O)C2CCN(S(=O)(=O)c3cc(Cl)ccc3OCC)CC2)CC1 | -9.59% (inactive) |
| Cc1c(C(=O)OCC(=O)N2CCCC2=O)oc2ccccc12 | 10.7% (inactive) |
| CN1CCN(CCCCOc2cccc3ccccc23)CC1 | 15.6% (inactive) |
| CCCCn1c(N)c(N(CCOC)C(=O)c2cccc(OCc3ccccc3)c2)c(=O)[nH]c1=O | -3.21% (inactive) |
| CCCCOCCCNC(=O)c1ccccc1OCC | -16% (inactive) |
| CCc1noc(C)c1C(=O)Oc1ccc(N(C)S(=O)(=O)c2ccc(C)c(C)c2)cc1 | -5.58% (inactive) |
| CC(C)Oc1ccc(S(=O)(=O)N2CCOCC2)cc1NC(=O)C1CCCC1 | -5.29% (inactive) |
| C#CCOCCOCCOCCNc1nc(N2CCN(C(=O)CCCCCCCCCCNC(=O)[C@H](CCCCN)n3cc(C)nn3)CC2)nc(N2CCN(C(=O)CCCCCCCCCCNC(=O)[C@H](CO)n3cc(CCCSC)nn3)CC2)n1 | -18.3% (inactive) |
| CC(C)C(=O)NCc1cc(-c2ccc(Cl)cc2)no1 | 41.7% (active) |
| Cc1cc(NC(=O)Nc2ccc(Cl)cc2)n(-c2ccccc2)n1 | 40.6% (active) |
| CN(CC(=O)Nc1ccc(F)cc1)CC(=O)Nc1ccc(Cl)c(S(=O)(=O)N2CCOCC2)c1 | -2.29% (inactive) |
| COc1ccc(-c2cc(C(=O)NCCCN3CCCC3=O)c3ccccc3n2)cc1OC | 13.7% (inactive) |
| CN(C(=O)COC(=O)c1cc(=O)[nH]c2ccccc12)C1CCCCC1 | 6.97% (inactive) |
| COc1ccc(F)c(-c2nc(CN3CCC(c4ccccc4)CC3)c(C)o2)c1 | 93.5% (active) |
| Cc1csc(=O)n1CCC(=O)OCC(=O)NNC(=O)c1ccc(Br)cc1 | -9.52% (inactive) |
| CCOc1ccc(NC(=O)COC(=O)C2CCC(=O)N2)c([N+](=O)[O-])c1 (stereo unspecified) | -10.6% (inactive) |
| CCOC(=O)C1CCN(C(=O)c2ccccc2N(C)S(=O)(=O)c2ccccc2)CC1 | -8.5% (inactive) |

| Structure (SMILES) | inhibition |
| --- | --- |
| CC(=O)Nc1cccc(C(=O)OCC(=O)c2ccc3c(c2)OCO3)c1 | 13.5% (inactive) |
| OCC[C@H]1C[C@@H](O)[C@H](O)[C@]2(OCCCc3ccccc32)O1 | 5.04% (inactive) |
| COc1ccccc1N1CCN(C(=O)C2Cc3ccccc3CN2C(=O)c2ccco2)CC1 (stereo unspecified) | -23.2% (inactive) |
| CCOC(=O)c1cn(CC(=O)Nc2ccc(C(C)C)cc2)nn1 | -8.92% (inactive) |
| NS(=O)(=O)c1ccc(CCNC(=O)COC(=O)COc2cccc(C(F)(F)F)c2)cc1 | -7.34% (inactive) |
| Cc1cc(C)cc(C(=O)N2CCN=C2SCc2ccc([N+](=O)[O-])cc2)c1 | -7.25% (inactive) |
| Cc1c(CN2CC[C@@H](N3CCN(c4ccccn4)CC3)[C@H](O)C2)[nH]c2ccc(F)cc12 | 51.4% (active) |
| N[C@@H](Cc1ccccc1)C(=O)N1CCOCC1 | -3.78% (inactive) |
| CCCN(CC(=O)NC(=O)NC1CCCCC1)CC(=O)Nc1cc(Cl)ccc1Cl | -13.3% (inactive) |
| CC(Oc1ccccc1)C(=O)Nc1c2c(nn1-c1ccccc1)CS(=O)C2 (stereo unspecified) | 30.2% (active) |
| Cc1cc(NC(=O)c2cnn3cccnc23)n(-c2ccccc2)n1 | 5.9% (inactive) |
| COc1ccc(CN2CCNC(=O)C2CC(=O)NCc2cn[nH]c2-c2ccccc2)c(F)c1 (stereo unspecified) | -65.2% (inactive) |
| O=C(Nc1cc(S(=O)(=O)N2CCOCC2)ccc1OCC(F)(F)F)c1ccc(N2CCCC2=O)cc1 | -14.2% (inactive) |
| CC(C)(C)C(=O)c1cnc(Nc2ccccc2)s1 | 32.1% (active) |
| Cc1cc(C(=O)Nc2ccc(C)c(S(=O)(=O)N3CCOCC3)c2)c2ccccc2n1 | 3.28% (inactive) |
| Nn1c(SCC(=O)NC(=O)NC2CCCC2)nnc1-c1ccccc1F | 88.5% (active) |
| CCC1(CC)Cc2ccccc2-c2nc3ccccc3c(=O)n21 | 5.55% (inactive) |
| O=C(COc1ccccc1O)NC1CCCC1 | 1.67% (inactive) |
| COc1ccc(OC)c(CN2CCN(C(=O)CNC(=O)c3cc(C)cc(C)c3)CC2)c1 | -4.53% (inactive) |
